Results filed as inconclusive are left out. Active and inactive are the calls of the source. Unless noted, the call rests on the fitted dose curve; in most records, active means well fitted curve in the direction sought with a large enough effect in the repeat runs; inconclusive means weak or mixed curves; inactive means no such curve, though single readings can be large; an effect the other way counts as inactive or inconclusive.
How the values were obtained:
[1] = A CellTox Green Cytotoxicity Assay to monitor cytotoxicity in HEK293 cells - 32 hour (AID 1224881); further: nearly all actives have a fitted effect of over 40% in size; further: potency means the concentration at half of the fitted maximal effect
Outline: (§1)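 Fluorescence intensity, read at 0, 8, 16, 24, 32 and 40 h of compound treatment, reflected dye binding to DNA of dead HEK293 cells; compounds (23 nL, DMSO) were added 5 h after plating cells with reagent.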

[2] = A CellTox Green Cytotoxicity Assay to monitor cytotoxicity in HepG2 cells - 0 hour (AID 1224882); further: nearly all actives have a fitted effect of over 35% in size
Outline: (§2)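 Using 1536-well format, dye-containing HepG2 suspension was seeded, allowed 5 h at 37 C/5% CO2, dosed by pintool with compounds, positive and negative controls, and imaged for fluorescence across 40 h.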

[3] = A CellTox Green Cytotoxicity Assay to monitor cytotoxicity in HepG2 cells - 32 hour (AID 1224883); further: nearly all actives have a fitted effect of over 50% in size
Outline: as §2

[4] = qHTS RealTime-Glo MT Cell Viability Assay in HepG2 cells - 16 hour (AID 1224885); further: nearly all actives have a fitted effect of over 50% in size
Outline: (§3)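 Compound treatment began 5 h after plating HepG2 cells (600/well) with NanoLuc luciferase and prosubstrate. Plates stayed at 37 C for 40 h; luminescence was captured at six time points, 0 h through 40 h.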

[5] = qHTS RealTime-Glo MT Cell Viability Assay in HEK293 cells - 8 hour (AID 1224887); further: nearly all actives have a fitted effect of over 50% in size; further: potency means the concentration at half of the fitted maximal effect
Outline: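 Viable HEK293 cells reduce a cell-permeant prosubstrate; the product diffuses out and is consumed by NanoLuc in the medium to give light. Compounds went in after a 5 h incubation and plates were read over the treatment course.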

[6] = A CellTox Green Cytotoxicity Assay to monitor cytotoxicity in HEK293 cells - 16 hour (AID 1224888); further: nearly all actives have a fitted effect of over 35% in size
Outline: as §1

[7] = A CellTox Green Cytotoxicity Assay to monitor cytotoxicity in HepG2 cells - 8 hour (AID 1224890); further: nearly all actives have a fitted effect of over 45% in size
Outline: as §2

[8] = qHTS assay to identify small molecule antagonists of the estrogen receptor alpha (ER-alpha) signaling pathway using the BG1 cell line in the presence of 0.1 nM 17-beta-estradiol - cell viability counter screen (AID 1259241); further: nearly all actives have a fitted effect of over 40% in size
Outline: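 Cells were plated and left 24 hr, compounds in DMSO were pinned in, 17beta-estradiol was added to 0.1 nM final, and after 22 hr CellTiter-Fluor reagent was added for 30 min before fluorescence was read.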

[9] = qHTS assay to identify small molecule antagonists of the androgen receptor (AR) signaling pathway using the MDA cell line in the presence of 0.5 nM R1881 - cell viability counter screen (AID 1259242); further: nearly all actives have a fitted effect of over 45% in size
Outline: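 Viability of MDA-kb2 cells was multiplexed with the luciferase AR readout; after 16 hr with compounds and R1881 at 0.5 nM final, CellTiter-Fluor fluorescence was recorded.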

[10] = qHTS assay to identify small molecule HDAC inhibitors (AID 1259364);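 further: wild-type HCT-116 cells with endogenous class I/II HDAC activity; top concentration of the series differs between compounds; nearly all actives have a fitted effect of over 45% in size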
Outline: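 Read-out: luminescence of HDAC-Glo I/II reagent, 30 min RT, reflecting class I/II deacetylase activity in whole HCT-116 cells pre-exposed 2 h to DMSO-dissolved compounds.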

[11] = qHTS assay to identify small molecule HDAC inhibitors - cell viability counter screen (AID 1259365); further: series mostly up to about 92 µM; nearly all actives have a fitted effect of over 50% in size
Outline: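 Counter screen in wild-type HCT-116 cells: compounds dissolved in DMSO are pin-transferred onto overnight-plated cells and left 2hr at 37C. ATP-based CellTiter-Glo luminescence then measures viable cells.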

[12] = qHTS assay to identify small molecule agonists of the sonic hedgehog signaling (Shh) pathway - cell viability counter screen (AID 1259366); further: nearly all actives have a fitted effect of over 50% in size
Outline: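 Cells are plated at 2,000 per well and left 4hr at 37C, 5% CO2 before compound addition. After 23hr of treatment, CellTiter-Fluor reagent is added for 1hr at 37C and fluorescence is measured.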

[13] = qHTS assay to identify small molecule agonists of the sonic hedgehog signaling (Shh) pathway (AID 1259368; calls by dose curve;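 further: NIH/3T3-derived 3T3Gli1-Luc cells carrying a stable Gli1-driven firefly luciferase reporter; series mostly up to about 92 µM; nearly all actives have a fitted effect of over 15% in size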)
Outline: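 A Gli1 transcriptional response element controlled firefly luciferase in 3T3Gli1-Luc cells. Compounds and a positive control were added 4 hr after plating, and cells were incubated a further 24 hr at 37 C before luminescence detection.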

[14] = A CellTox Green Cytotoxicity Assay to monitor cytotoxicity in HEK293 cells - 8 hour (AID 1224884); further: nearly all actives have a fitted effect of over 35% in size
Outline: as §1

[15] = qHTS RealTime-Glo MT Cell Viability Assay in HEK293 cells - 24 hour (AID 1224886); further: nearly all actives have a fitted effect of over 50% in size; further: potency means the concentration at half of the fitted maximal effect
Outline: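 Quantitative high-throughput screen of the Tox21 10K library in HEK293: cells and RealTime-Glo reagents plated together, compound added at 5 h, luminescence monitored through 40 h at 37 C.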

[16] = qHTS RealTime-Glo MT Cell Viability Assay in HepG2 cells - 0 hour (AID 1224889); further: nearly all actives have a fitted effect of over 50% in size
Outline: as §3

[17] = molecular target: Estrogen receptor (Homo sapiens) (UniProt P03372); test: qHTS assay to identify small molecule antagonists of the estrogen receptor alpha (ER-alpha) signaling pathway using the BG1 cell line in the presence of 0.1 nM 17-beta-estradiol (AID 1259244); further: nearly all actives have a fitted effect of over 50% in size
Sequence of Estrogen receptor (Homo sapiens) (P03372 whole entry, looked up): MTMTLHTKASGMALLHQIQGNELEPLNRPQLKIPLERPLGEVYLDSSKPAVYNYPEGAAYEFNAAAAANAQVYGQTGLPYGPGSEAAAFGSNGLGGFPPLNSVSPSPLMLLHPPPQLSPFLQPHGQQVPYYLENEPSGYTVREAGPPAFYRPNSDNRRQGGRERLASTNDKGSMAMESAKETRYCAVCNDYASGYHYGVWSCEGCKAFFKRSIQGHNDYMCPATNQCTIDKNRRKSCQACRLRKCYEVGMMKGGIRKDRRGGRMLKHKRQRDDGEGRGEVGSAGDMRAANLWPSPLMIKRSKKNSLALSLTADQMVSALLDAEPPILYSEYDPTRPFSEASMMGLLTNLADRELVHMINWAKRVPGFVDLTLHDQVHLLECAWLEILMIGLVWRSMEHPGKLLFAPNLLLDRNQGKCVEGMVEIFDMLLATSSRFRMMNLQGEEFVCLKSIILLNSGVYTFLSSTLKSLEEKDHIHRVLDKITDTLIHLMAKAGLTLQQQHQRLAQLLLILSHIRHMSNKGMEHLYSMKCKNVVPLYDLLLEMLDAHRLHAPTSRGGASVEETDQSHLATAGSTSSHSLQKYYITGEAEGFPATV
Outline: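 Estradiol at 0.1 nM (final) stimulates the endogenous ER-alpha of VM7Luc4E2 cells carrying an ERE-driven luciferase; compounds are co-incubated 22 h at 37C and luciferase output quantified by luminescence.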

[18] = qHTS assay to identify small molecule antagonists of the sonic hedgehog signaling (Shh) pathway - cell viability counter screen (AID 1259367); further: nearly all actives have a fitted effect of over 55% in size
Outline: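 Using CellTiter-Fluor, viability of Gli1-Luc reporter 3T3 cells is read by fluorescence in the wells used for the Shh luciferase assay. Treatment lasts 23 hr with conditioned medium, then reagent 1 hr at 37C.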

[19] = qHTS assay to identify small molecule phospholipidosis (PLD) inducers (AID 1259344; active means well fitted curve in the direction sought with a large enough effect; an effect the other way counts as inactive or inconclusive)
Outline: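 Fluorescent phospholipid staining (LipidTOX Red) measured by automated microscopy in fixed HepG2 cells after 24 h treatment; nuclei counterstained with Hoechst 33342; amiodarone as reference inducer.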

[20] = molecular target: Androgen receptor (Homo sapiens) (UniProt P10275); test: qHTS assay to identify small molecule antagonists of the androgen receptor (AR) signaling pathway using the MDA cell line in the presence of 0.5 nM R1881 (AID 1259243); further: nearly all actives have a fitted effect of over 50% in size
Sequence of Androgen receptor (Homo sapiens) (P10275 whole entry, looked up): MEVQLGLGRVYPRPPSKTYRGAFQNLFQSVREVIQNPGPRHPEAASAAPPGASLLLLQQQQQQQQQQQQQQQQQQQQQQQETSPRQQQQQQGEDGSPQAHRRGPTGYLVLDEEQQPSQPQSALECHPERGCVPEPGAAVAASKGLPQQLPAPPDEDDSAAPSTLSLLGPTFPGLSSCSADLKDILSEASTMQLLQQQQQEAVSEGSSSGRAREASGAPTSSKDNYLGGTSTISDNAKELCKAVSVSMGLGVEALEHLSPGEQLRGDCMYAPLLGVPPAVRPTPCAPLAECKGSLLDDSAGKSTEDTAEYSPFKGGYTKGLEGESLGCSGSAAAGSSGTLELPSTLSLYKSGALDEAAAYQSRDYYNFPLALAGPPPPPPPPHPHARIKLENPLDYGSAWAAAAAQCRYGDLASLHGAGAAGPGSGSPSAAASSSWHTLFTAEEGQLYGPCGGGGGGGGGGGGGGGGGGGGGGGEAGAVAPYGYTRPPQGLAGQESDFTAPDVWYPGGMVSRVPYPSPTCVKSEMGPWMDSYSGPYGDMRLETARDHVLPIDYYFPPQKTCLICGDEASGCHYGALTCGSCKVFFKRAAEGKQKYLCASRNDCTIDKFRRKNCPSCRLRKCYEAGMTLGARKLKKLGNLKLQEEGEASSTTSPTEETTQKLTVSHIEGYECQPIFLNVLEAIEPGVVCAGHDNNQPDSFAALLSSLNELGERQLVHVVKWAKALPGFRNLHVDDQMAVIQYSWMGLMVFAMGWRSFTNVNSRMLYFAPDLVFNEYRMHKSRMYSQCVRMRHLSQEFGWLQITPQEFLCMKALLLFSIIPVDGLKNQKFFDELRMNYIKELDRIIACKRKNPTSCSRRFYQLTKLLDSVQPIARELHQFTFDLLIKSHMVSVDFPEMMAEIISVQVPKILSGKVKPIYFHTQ
Outline: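 Reporter cells cultured without CO2 receive test chemicals, then 0.5 nM R1881 final; after 16 hr at 37C, ONE-Glo is added and light output recorded.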

Measured: Potency

CCOC(=O)N(C)C(=O)CSP(=S)(OCC)OCC
inactive: [1] | [2] | [3] | [4] | [5] | [6] | [7] | [8] | [9] | [10] | [11] | [12] | [13]

O=C(Nc1ccccc1)N(Cc1ccc(Cl)cc1)C1CCCC1
active: [15] 21.9 µM | [5] 24.5 µM
inactive: [1] | [2] | [3] | [14] | [16] | [7] | [8] | [9] | [10] | [11]

OC(Cn1cncn1)(c1ccc(F)cc1)c1ccccc1F (stereo not drawn)
inactive: [1] | [2] | [3] | [14] | [4] | [5] | [16] | [8] | [9] | [17] | [10] | [11] | [12] | [18] | [13]

CN1C[C@@H](NS(=O)(=O)N(C)C)C[C@@H]2c3cccc4c3c(cn4C)C[C@H]21
inactive: [1] | [2] | [14] | [4] | [15] | [5] | [6] | [16] | [7] | [9] | [19] | [10] | [11] | [18] | [13]

Nc1n[nH]c(N)n1
inactive: [1] | [2] | [3] | [14] | [4] | [5] | [16] | [8] | [9] | [10] | [11] | [12] | [18] | [13]

COc1ccc(C(=O)N2CCCC2=O)cc1
inactive: [1] | [2] | [14] | [4] | [15] | [5] | [6] | [16] | [8] | [9] | [19] | [10] | [11] | [12] | [18] | [13]

ClCCCN1CCN(c2cccc(Cl)c2)CC1
inactive: [1] | [2] | [3] | [14] | [4] | [5] | [7] | [8] | [9] | [17] | [10] | [11] | [12] | [18] | [13]

O=S(=O)(O)C(F)(F)C(F)(F)C(F)(F)C(F)(F)C(F)(F)C(F)(F)F
inactive: [1] | [2] | [14] | [4] | [15] | [5] | [6] | [16] | [7] | [8] | [9] | [17] | [10] | [11] | [12] | [18] | [13]

COc1ncc(F)c2nc(S(=O)(=O)Nc3c(F)cccc3F)nn12
inactive: [2] | [3] | [4] | [15] | [5] | [16] | [8] | [9] | [20] | [17] | [10] | [11] | [12] | [18] | [13]
active: [1] 13.9 µM
